Columns and labels:
Assay in all cases: DAPPL (digital affinity profiling via proximity ligation, sequencing); 10 mM Tris-HCl pH 7.5, 50 mM NaCl, 1 mM DTT, 4% glycerol, room temperature, 30 min; GST-TFs on glutathione beads, 16-mer random dsDNA library, 0.1% formaldehyde crosslink after washing; high values mean tight binding
FEV = molecular target: T1, FEV (Homo sapiens, UniProt Q99581 1-238); conditions: protein: recombinant; tags: N-terminal GST; dsDNA, one strand shown
T1 sequence: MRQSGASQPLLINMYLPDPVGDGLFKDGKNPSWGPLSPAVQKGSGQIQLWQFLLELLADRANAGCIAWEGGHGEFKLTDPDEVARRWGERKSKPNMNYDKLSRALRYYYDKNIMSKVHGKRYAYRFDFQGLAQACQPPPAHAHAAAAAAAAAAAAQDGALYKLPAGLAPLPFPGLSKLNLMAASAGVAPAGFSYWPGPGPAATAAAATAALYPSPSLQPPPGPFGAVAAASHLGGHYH
Method in brief: (§1)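 Yeast served to express human transcription factors as GST fusions, which were then captured on glutathione beads and labelled with DNA barcodes. Pooled with a tag-only sample, they were incubated with 200 nmole of a 16-mer random double-stranded DNA library for 30 min at room temperature in Tris/NaCl/DTT/glycerol buffer, washed, crosslinked with 0.1% formaldehyde, ligated by proximity, amplified by PCR and sequenced. Dividing each hexamer's read frequency for a factor by its frequency for the tag-only sample gives the binding signal.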

ETV5 = ETV5 (Homo sapiens, UniProt P41161 1-510); conditions: protein: recombinant; tags: N-terminal GST; dsDNA, one strand shown
Method in brief: as §1

HSF1 = HSF1 (Homo sapiens, UniProt Q00613 1-529); conditions: protein: recombinant; tags: N-terminal GST; chain copies: 3; dsDNA, one strand shown
Method in brief: as §1

SPIC = molecular target: T2, SPIC (Homo sapiens, UniProt Q8N5J4 1-248); conditions: protein: recombinant; tags: N-terminal GST; dsDNA, one strand shown
T2 sequence: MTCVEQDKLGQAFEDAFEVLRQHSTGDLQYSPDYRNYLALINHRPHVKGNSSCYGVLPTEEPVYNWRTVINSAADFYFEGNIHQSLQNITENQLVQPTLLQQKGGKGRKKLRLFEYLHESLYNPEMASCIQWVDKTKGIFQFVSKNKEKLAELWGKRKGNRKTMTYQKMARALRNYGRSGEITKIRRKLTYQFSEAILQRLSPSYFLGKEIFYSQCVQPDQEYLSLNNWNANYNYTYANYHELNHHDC
Method in brief: as §1

ELF4 = ELF4 (Homo sapiens, UniProt Q99607 1-663); conditions: protein: recombinant; tags: N-terminal GST; dsDNA, one strand shown
Method in brief: as §1

ELK4 = molecular target: T3, ELK4 (Homo sapiens, UniProt P28324-2 1-405); conditions: protein: recombinant; tags: N-terminal GST; dsDNA, one strand shown
T3 sequence: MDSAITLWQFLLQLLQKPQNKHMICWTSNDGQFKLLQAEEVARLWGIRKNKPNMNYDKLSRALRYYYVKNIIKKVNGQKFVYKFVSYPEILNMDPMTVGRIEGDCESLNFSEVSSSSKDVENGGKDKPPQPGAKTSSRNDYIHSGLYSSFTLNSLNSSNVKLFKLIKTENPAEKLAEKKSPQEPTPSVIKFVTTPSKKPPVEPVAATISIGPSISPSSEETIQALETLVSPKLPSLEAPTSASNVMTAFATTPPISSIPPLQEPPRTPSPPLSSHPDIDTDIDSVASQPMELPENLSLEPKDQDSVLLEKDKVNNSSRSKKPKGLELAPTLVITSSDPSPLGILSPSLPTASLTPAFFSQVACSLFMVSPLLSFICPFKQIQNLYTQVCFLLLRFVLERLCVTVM
Method in brief: as §1

ETV2 = molecular target: T4, ETV2 (Homo sapiens, UniProt O00321 1-342); conditions: protein: recombinant; tags: N-terminal GST; dsDNA, one strand shown
T4 sequence: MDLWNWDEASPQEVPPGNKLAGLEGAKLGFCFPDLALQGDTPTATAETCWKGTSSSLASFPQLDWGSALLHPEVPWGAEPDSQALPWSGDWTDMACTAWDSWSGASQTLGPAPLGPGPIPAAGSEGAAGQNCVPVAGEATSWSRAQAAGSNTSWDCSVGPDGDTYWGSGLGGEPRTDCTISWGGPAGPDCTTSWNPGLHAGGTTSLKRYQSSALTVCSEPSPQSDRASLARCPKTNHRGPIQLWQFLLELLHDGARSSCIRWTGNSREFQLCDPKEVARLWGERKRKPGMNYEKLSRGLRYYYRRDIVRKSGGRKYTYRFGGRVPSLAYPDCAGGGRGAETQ
Method in brief: as §1

ELF3 = molecular target: T5, ELF3 (Homo sapiens, UniProt P78545 1-371); conditions: protein: recombinant; tags: N-terminal GST; dsDNA, one strand shown
T5 sequence: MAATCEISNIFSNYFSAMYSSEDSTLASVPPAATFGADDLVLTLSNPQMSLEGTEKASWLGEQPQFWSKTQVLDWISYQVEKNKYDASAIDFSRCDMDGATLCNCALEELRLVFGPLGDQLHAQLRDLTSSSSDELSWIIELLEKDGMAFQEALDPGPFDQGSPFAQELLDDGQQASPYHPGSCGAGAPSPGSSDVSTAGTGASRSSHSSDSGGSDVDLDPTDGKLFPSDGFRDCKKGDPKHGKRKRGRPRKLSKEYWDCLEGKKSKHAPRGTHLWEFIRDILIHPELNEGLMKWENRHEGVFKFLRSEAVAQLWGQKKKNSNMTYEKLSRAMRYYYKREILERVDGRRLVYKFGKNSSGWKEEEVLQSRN
Method in brief: as §1

CRX = CRX (Homo sapiens, UniProt O43186 1-299); conditions: protein: recombinant; tags: N-terminal GST; dsDNA, one strand shown
Method in brief: as §1

ETV1 = ETV1 (Homo sapiens, UniProt P50549 1-477); conditions: protein: recombinant; tags: N-terminal GST; dsDNA, one strand shown
Method in brief: as §1

ERF = molecular target: T6, ERF (Homo sapiens, UniProt P50548 1-548); conditions: protein: recombinant; tags: N-terminal GST; dsDNA, one strand shown
T6 sequence: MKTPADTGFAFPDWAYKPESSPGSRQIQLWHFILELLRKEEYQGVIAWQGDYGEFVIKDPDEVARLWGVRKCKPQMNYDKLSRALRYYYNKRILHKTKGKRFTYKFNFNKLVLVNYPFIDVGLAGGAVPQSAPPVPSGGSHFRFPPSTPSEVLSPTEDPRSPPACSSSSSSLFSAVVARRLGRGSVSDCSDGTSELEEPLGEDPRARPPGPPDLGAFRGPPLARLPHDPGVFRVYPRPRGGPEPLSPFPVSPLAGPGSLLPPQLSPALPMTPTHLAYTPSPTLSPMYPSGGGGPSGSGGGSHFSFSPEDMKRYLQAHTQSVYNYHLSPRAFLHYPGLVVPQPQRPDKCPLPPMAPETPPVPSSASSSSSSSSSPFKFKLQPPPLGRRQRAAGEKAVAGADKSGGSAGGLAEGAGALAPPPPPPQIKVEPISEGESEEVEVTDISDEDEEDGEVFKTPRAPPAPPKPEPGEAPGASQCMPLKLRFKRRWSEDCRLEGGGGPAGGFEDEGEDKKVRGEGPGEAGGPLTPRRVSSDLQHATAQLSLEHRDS
Method in brief: as §1

ETV3L = molecular target: T7, ETV3L (Homo sapiens, UniProt Q6ZN32 1-361); conditions: protein: recombinant; tags: N-terminal GST; dsDNA, one strand shown
T7 sequence: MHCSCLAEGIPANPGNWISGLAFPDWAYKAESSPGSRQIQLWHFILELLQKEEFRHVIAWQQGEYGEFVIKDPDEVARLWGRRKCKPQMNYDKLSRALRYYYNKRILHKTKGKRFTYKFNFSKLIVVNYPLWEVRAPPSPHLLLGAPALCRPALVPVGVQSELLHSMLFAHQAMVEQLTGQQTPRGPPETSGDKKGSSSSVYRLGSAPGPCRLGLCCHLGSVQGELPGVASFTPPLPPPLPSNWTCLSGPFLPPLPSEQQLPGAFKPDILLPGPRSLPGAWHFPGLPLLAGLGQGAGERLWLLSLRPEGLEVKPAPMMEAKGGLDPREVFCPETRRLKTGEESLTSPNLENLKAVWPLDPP
Method in brief: as §1

ETS2 = molecular target: T8, ETS2 (Homo sapiens, UniProt P15036 1-469); conditions: protein: recombinant; tags: N-terminal GST; dsDNA, one strand shown
T8 sequence: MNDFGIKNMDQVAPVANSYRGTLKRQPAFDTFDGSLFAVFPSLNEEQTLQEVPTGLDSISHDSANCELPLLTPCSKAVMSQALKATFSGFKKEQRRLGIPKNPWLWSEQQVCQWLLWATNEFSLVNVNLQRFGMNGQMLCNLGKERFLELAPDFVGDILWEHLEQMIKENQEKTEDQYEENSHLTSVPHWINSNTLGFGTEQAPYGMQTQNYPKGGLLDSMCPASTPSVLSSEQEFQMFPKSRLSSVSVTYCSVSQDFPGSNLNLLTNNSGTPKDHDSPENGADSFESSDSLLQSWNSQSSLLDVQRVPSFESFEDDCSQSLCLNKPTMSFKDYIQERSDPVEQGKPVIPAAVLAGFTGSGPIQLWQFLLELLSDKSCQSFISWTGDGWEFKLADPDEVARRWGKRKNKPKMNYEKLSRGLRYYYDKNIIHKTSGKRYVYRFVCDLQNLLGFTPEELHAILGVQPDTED
Method in brief: as §1

SPDEF = molecular target: T9, SPDEF (Homo sapiens, UniProt O95238 1-335); conditions: protein: recombinant; tags: N-terminal GST; dsDNA, one strand shown
T9 sequence: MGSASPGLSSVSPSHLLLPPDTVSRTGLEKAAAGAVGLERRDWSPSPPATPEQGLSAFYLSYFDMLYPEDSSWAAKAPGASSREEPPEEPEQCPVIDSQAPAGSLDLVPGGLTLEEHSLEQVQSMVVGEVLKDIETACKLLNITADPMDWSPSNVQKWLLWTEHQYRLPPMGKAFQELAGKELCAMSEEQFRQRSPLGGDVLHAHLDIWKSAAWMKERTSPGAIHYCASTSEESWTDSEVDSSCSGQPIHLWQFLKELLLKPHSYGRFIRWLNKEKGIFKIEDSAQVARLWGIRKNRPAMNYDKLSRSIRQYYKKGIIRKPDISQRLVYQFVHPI
Method in brief: as §1

ETV7 = molecular target: T10, ETV7 (Homo sapiens, UniProt Q9Y603 1-341); conditions: protein: recombinant; tags: N-terminal GST; dsDNA, one strand shown
T10 sequence: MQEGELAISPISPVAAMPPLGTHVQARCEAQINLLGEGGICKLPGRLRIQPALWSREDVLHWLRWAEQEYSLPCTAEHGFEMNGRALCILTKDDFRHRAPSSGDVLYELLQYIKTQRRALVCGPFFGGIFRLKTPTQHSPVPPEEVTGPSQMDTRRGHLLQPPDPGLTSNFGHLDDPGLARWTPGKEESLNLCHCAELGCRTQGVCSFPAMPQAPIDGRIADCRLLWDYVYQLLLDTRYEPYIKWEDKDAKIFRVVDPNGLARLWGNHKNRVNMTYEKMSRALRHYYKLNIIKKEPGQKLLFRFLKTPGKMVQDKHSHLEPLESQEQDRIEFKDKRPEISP
Method in brief: as §1

ELF5 = molecular target: T11, ELF5 (Homo sapiens, UniProt Q9UKW6-2 1-255); conditions: protein: recombinant; tags: N-terminal GST; dsDNA, one strand shown
T11 sequence: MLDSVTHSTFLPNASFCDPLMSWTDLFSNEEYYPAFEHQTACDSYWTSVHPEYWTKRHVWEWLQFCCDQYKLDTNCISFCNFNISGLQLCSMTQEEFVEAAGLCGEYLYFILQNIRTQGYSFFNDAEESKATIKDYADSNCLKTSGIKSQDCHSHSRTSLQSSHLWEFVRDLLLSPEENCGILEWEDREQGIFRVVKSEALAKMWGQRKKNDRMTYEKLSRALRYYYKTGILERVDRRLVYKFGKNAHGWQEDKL
Method in brief: as §1

ETV3 = molecular target: T12, ETV3 (Homo sapiens, UniProt P41162-2 1-143); conditions: protein: recombinant; tags: N-terminal GST; dsDNA, one strand shown
T12 sequence: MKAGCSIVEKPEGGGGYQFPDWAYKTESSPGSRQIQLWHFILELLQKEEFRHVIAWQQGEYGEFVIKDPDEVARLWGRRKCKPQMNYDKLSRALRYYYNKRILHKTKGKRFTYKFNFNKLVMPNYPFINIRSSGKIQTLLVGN
Method in brief: as §1

ETV6 = ETV6 (Homo sapiens, UniProt P41212 1-452); conditions: protein: recombinant; tags: N-terminal GST; dsDNA, one strand shown
Method in brief: as §1

Sequence of ETV5 (P41161 whole entry): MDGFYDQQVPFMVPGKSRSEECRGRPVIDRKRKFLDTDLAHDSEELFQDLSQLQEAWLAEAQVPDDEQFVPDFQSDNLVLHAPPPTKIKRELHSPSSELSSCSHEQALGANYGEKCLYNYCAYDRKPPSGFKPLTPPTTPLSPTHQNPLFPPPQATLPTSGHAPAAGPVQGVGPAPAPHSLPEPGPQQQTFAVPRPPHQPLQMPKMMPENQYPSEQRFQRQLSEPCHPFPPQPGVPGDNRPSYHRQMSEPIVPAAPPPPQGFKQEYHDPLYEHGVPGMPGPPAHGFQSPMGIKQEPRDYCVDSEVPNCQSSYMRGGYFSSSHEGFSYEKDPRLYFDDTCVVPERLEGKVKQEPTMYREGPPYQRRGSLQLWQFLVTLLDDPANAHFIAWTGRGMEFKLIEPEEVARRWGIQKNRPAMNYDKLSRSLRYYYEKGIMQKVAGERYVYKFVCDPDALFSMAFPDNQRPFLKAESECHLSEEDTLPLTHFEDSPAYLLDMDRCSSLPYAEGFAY
Sequence of CRX (O43186 whole entry): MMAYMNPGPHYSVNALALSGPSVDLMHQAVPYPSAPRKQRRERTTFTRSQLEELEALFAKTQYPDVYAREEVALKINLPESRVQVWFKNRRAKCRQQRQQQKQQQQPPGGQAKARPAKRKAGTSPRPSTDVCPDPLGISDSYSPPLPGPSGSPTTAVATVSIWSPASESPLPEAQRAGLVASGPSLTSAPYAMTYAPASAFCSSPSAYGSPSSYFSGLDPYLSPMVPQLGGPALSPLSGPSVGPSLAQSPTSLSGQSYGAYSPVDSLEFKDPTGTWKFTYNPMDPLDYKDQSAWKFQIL
Sequence of ELF4 (Q99607 whole entry): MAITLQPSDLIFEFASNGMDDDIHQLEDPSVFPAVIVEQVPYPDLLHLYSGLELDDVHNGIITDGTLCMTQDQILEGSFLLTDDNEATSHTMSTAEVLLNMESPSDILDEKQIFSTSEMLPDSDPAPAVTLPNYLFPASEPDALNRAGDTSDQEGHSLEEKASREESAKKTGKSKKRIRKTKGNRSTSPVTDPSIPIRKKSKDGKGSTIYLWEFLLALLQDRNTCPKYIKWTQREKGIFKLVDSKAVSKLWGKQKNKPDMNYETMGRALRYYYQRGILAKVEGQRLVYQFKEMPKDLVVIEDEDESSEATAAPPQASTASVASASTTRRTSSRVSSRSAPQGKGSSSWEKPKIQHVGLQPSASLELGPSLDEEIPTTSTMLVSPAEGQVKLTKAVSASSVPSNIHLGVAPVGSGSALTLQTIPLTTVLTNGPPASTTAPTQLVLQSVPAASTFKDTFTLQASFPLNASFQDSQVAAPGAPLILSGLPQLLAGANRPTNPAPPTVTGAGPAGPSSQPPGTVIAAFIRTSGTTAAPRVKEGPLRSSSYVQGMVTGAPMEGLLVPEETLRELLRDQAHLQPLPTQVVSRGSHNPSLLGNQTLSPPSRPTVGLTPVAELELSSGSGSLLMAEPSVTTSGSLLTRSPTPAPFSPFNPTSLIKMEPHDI
Sequence of HSF1 (Q00613 whole entry): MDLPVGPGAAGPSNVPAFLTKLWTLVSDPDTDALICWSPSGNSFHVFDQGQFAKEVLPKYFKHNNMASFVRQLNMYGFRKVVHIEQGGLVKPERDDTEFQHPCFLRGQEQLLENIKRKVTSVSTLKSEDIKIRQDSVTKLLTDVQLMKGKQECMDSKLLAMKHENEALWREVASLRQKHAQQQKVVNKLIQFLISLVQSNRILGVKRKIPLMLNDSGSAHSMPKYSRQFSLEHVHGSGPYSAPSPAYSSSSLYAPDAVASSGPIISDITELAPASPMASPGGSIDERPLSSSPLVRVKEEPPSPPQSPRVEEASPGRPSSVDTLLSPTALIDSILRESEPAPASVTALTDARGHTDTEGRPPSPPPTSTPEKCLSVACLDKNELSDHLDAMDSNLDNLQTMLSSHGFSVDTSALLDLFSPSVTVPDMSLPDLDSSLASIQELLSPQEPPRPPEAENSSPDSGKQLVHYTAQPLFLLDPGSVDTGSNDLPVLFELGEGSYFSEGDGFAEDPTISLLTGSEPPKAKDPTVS
Sequence of ETV6 (P41212 whole entry): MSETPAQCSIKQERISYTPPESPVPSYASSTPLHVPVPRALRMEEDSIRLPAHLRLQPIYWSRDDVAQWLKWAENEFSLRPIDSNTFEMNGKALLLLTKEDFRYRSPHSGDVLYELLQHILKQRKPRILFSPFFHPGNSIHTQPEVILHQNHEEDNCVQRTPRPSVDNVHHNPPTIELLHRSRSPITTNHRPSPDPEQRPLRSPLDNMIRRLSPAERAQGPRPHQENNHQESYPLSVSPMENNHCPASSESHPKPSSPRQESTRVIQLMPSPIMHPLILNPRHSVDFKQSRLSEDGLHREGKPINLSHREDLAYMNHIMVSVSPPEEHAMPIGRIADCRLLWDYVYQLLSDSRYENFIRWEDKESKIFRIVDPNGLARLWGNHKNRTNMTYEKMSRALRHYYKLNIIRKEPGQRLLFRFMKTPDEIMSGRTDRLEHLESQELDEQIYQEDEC
Sequence of ETV1 (P50549 whole entry): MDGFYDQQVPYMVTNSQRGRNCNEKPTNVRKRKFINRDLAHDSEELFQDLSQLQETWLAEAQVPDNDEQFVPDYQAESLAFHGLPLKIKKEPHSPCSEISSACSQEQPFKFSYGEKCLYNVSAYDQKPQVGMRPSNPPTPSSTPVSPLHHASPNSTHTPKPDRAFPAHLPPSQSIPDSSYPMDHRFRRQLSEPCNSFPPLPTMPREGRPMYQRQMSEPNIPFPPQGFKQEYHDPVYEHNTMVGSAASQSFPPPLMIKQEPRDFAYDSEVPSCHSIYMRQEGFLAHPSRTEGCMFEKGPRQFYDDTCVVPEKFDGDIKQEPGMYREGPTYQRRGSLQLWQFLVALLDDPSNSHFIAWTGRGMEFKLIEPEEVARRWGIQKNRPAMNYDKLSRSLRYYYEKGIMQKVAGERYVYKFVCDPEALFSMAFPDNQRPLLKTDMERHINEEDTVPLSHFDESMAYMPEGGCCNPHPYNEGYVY

For GTTTCT, the binding signal (FEV) was 1.16 fold enrichment (6-mer frequency, TF over GST control), the binding signal (ETV5) was 1.24 fold enrichment (6-mer frequency, TF over GST control) and the binding signal (HSF1) was 1.84 fold enrichment (6-mer frequency, TF over GST control). For the same sequence, the binding signal (SPIC) was 1.28 fold enrichment (6-mer frequency, TF over GST control), the binding signal (ELF4) was 1.28 fold enrichment (6-mer frequency, TF over GST control) and the binding signal (ELK4) was 1.15 fold enrichment (6-mer frequency, TF over GST control). For the same sequence, the binding signal (ETV2) was 1.25 fold enrichment (6-mer frequency, TF over GST control), the binding signal (ELF3) was 1.2 fold enrichment (6-mer frequency, TF over GST control) and the binding signal (CRX) was 1.15 fold enrichment (6-mer frequency, TF over GST control). The binding signal (ETV1) was 1.33 fold enrichment (6-mer frequency, TF over GST control), the binding signal (ERF) was 1.24 fold enrichment (6-mer frequency, TF over GST control) and the binding signal (ETV3L) was 1.33 fold enrichment (6-mer frequency, TF over GST control). For the same sequence, the binding signal (ETS2) was 1.28 fold enrichment (6-mer frequency, TF over GST control), the binding signal (SPDEF) was 1.21 fold enrichment (6-mer frequency, TF over GST control) and the binding signal (ETV7) was 1.38 fold enrichment (6-mer frequency, TF over GST control). The binding signal (ELF5) was 1.31 fold enrichment (6-mer frequency, TF over GST control), the binding signal (ETV3) was 1.24 fold enrichment (6-mer frequency, TF over GST control) and the binding signal (ETV6) was 1.28 fold enrichment (6-mer frequency, TF over GST control).
